The values that follow come from PubChem BioAssay (NCI).

Some test systems named below: NCI-H23 lung; NCI-H226 lung; NCI-H322M lung; HOP-62 NSCLC; NCI-H460 lung; HOP-92 NSCLC; NCI-H522 lung; A549/ATCC NSCLC; 786-0 renal; COLO 205 colon.
What all share (experiment): NCI-60 one-dose screen, 48 h (100 = growth as untreated, 0 = no growth, -100 = all killed)
Conditions in all cases: 10 µM

Compounds without any hit were thinned out: in the full panel of roughly 83,000, 20% have a hit.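 Cells were grown in 96-well plates and exposed to the test compound at a single concentration for 48 hours; results are reported as percent growth, with values below 10 considered active.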 A number with no mark means an inactive call. Activity calls are given as the source filed them.

In the case of `CN(C)c1ccc(/C=C/C(=O)c2ccc(NC(=O)CN3C(=O)NC(C)(c4ccccc4)C3=O)cc2)cc1` (stereo not given), the growth in the assay on NCI-H23 lung was 66%; in the assay on NCI-H226 lung it was 53.2%; in the assay with NCI-H322M lung, 88.8%; in the assay on HOP-62 NSCLC, 88.9%; in the assay on NCI-H460 lung, 73.7%; in the assay with HOP-92 NSCLC, 65.3%. The growth was 78.3% in the assay on NCI-H522 lung, 56.5% in the assay on A549/ATCC NSCLC, 29.8% in the assay with 786-0 renal and 110% in the assay with COLO 205 colon.
For the molecule `O=c1[nH]c2ccccc2cc1CSc1ccc(Nc2nccc(-c3ccc(C(F)(F)F)cc3)n2)cc1`, the growth is 35.3% in the assay on NCI-H23 lung; -27.2% (active) with NCI-H226 lung; 23.8% in the assay on NCI-H322M lung; -14% (active) with HOP-62 NSCLC; 2.12% (active) in the assay with NCI-H460 lung; -1.46% (active) in the assay with HOP-92 NSCLC. For the same molecule, the growth with NCI-H522 lung was 28.3%; in the assay with A549/ATCC NSCLC, -16.8% (active); in the assay with 786-0 renal, -49.7% (active); in the assay with COLO 205 colon it was 18%.
Turning to `Nc1nc(-c2ccccc2)cs1`, the growth in the assay with NCI-H23 lung was 42%; in the assay on NCI-H226 lung it was 63.4%; in the assay with NCI-H322M lung it was 99.4%; in the assay with HOP-62 NSCLC, 52%; in the assay with NCI-H460 lung, 73.2%; with HOP-92 NSCLC, 60.9%. Moreover, the growth with NCI-H522 lung is -4.11% (active); with A549/ATCC NSCLC, 55.7%; with 786-0 renal, 93.7%; in the assay on COLO 205 colon it was 108%.
`Cc1ccc2nc(COc3ccc(C(=O)NNC(=S)NCCc4ccccc4)cc3)[nH]c2c1`: the growth with NCI-H23 lung is 17.2%; with NCI-H226 lung, 47.2%; with NCI-H322M lung it was 51.7%; in the assay on HOP-62 NSCLC, 42.4%; with NCI-H460 lung, 60.4%; in the assay on HOP-92 NSCLC, 9.55% (active). The growth is 55% with NCI-H522 lung, 104% in the assay on A549/ATCC NSCLC, 61% in the assay with 786-0 renal and 144% with COLO 205 colon.
With `O=C(CSc1nnc(-c2c[nH]c3ccccc23)n1-c1ccccc1)c1ccc(Br)cc1`, the growth with NCI-H23 lung is 54%; with NCI-H226 lung, 39.1%; in the assay on NCI-H322M lung it was 45.7%; in the assay on HOP-62 NSCLC, 73.6%; in the assay with NCI-H460 lung it was 34.5%; in the assay on HOP-92 NSCLC, 28.1%. The growth with NCI-H522 lung is 46.3%; in the assay with A549/ATCC NSCLC, 29.9%; in the assay on 786-0 renal, 82.4%; in the assay with COLO 205 colon, 13.5%.
Consider `Cc1noc2c(Cc3ccccc3)nn(CC(=O)N/N=C/c3ccc(Cl)cc3)c(=O)c12`, for which the growth is 79.1% in the assay on NCI-H23 lung; 14.5% in the assay on NCI-H226 lung; 96.3% in the assay with NCI-H322M lung; 34.9% in the assay with HOP-62 NSCLC; 10.4% in the assay on NCI-H460 lung; 9.05% (active) with HOP-92 NSCLC. Further, the growth was 83.9% in the assay with NCI-H522 lung, 20.4% in the assay with A549/ATCC NSCLC, -23.9% (active) in the assay with 786-0 renal and 51.8% in the assay with COLO 205 colon.
`COc1ccc(N2N=C(c3ccc4c(c3)OCCO4)CC2c2cccc(NC(=O)CCCNS(=O)(=O)c3ccc(F)cc3)c2)cc1` (stereo not given): the growth is 85.7% in the assay with NCI-H23 lung; 74.5% with NCI-H226 lung; 75% in the assay with NCI-H322M lung; 89.6% in the assay with HOP-62 NSCLC; 64.8% with NCI-H460 lung; 81.6% in the assay with HOP-92 NSCLC. The growth in the assay with NCI-H522 lung was 58.9%; in the assay with A549/ATCC NSCLC, 61.8%; with 786-0 renal, 66.6%; with COLO 205 colon it was 84%.
Turning to `Cn1c(O)c(N=Nc2nc(-c3cc4ccccc4oc3=O)cs2)c2cc(Br)ccc21`, the growth in the assay on NCI-H23 lung was 51.2%; in the assay on NCI-H226 lung it was 52%; in the assay with NCI-H322M lung, 84.4%; in the assay on HOP-62 NSCLC it was 12.1%; in the assay with NCI-H460 lung, 92%; in the assay on HOP-92 NSCLC, -14.7% (active). The growth in the assay with NCI-H522 lung is 57.9%; in the assay with A549/ATCC NSCLC, 97.8%; with 786-0 renal it was -12% (active); in the assay on COLO 205 colon, 136%.
`Cc1ccc(-c2ccc(SCC(=O)Nc3ccc(S(N)(=O)=O)cc3Br)nn2)cc1`: the growth with NCI-H23 lung is 27.3%; with NCI-H226 lung it was 22.6%; in the assay on NCI-H322M lung, 36%; with HOP-62 NSCLC, 14.1%; in the assay on NCI-H460 lung, 8.44% (active); in the assay with HOP-92 NSCLC, -31.6% (active). Further, the growth in the assay on NCI-H522 lung is 47.2%; with A549/ATCC NSCLC, 15.8%; in the assay with 786-0 renal, 16.4%; in the assay on COLO 205 colon it was 33.1%.
On to `COc1cc2oc(-c3cccc(C(=O)Nc4ccc(Cl)cc4)c3)cc(=O)c2c(OCCNC(=O)CNC(=O)OC(C)(C)C)c1OC`, for which the growth in the assay on NCI-H23 lung is 63.8%; in the assay with NCI-H226 lung, 59.7%; in the assay on NCI-H322M lung, 71.6%; in the assay with HOP-62 NSCLC it was 74.7%; in the assay on NCI-H460 lung, 76%; in the assay on HOP-92 NSCLC, 54.7%. Also, the growth was 45.7% in the assay on NCI-H522 lung, 53.9% in the assay on A549/ATCC NSCLC, 76.1% in the assay with 786-0 renal and 56.8% in the assay on COLO 205 colon.
For `COc1cc2c3c(n(CCCNC(C)C)c(=O)c2cc1OC)-c1nc2c(cc1C3=O)OCO2`, the growth was 16.5% in the assay on NCI-H23 lung; -32.2% (active) in the assay on NCI-H226 lung; 60.3% with NCI-H322M lung; 5.84% (active) with HOP-62 NSCLC; -74.2% (active) in the assay on NCI-H460 lung; 66.5% with HOP-92 NSCLC. Further, the growth in the assay on NCI-H522 lung is 50.9%; with A549/ATCC NSCLC, -62.8% (active); with 786-0 renal, -78.3% (active); in the assay with COLO 205 colon it was -67.6% (active).
For the molecule `O=C(Cn1cc(CSc2nnc3oc4ccccc4n23)nn1)Nc1ccc(Br)cc1`, the growth in the assay on NCI-H23 lung was 62.7%; with NCI-H226 lung, 45.2%; with NCI-H322M lung it was 86.9%; with HOP-62 NSCLC, 38.5%; with NCI-H460 lung it was 101%; with HOP-92 NSCLC, 32%. Also, the growth with NCI-H522 lung was 79.5%; with A549/ATCC NSCLC, 76.5%; with 786-0 renal, 69.6%; in the assay on COLO 205 colon, 103%.
Take `COc1cccc2nc(Nc3ccc(F)c(NC(=O)c4ccc(CN5CCN(C)CC5)c(C(F)(F)F)c4)c3)ccc12`: the growth in the assay with NCI-H23 lung was -17.8% (active); in the assay on NCI-H226 lung it was 17%; with NCI-H322M lung it was 32.7%; with HOP-62 NSCLC, -36.4% (active); with NCI-H460 lung, -68.8% (active); in the assay with HOP-92 NSCLC, -22.8% (active). In addition, the growth was -60.9% (active) with NCI-H522 lung, 18.5% with A549/ATCC NSCLC, -66.3% (active) in the assay with 786-0 renal and -78.7% (active) with COLO 205 colon.
